Measured values from the supplement of paper PMC10849652.
Targets with a hit are over-represented here; the source holds about 7,900 in all. About 0.6% of all pairs of compound and target were hits.

How the values were obtained:
Test in all cases: log2 fold change, soluble protein after heating vs DMSO (PISA); higher = thermal stabilisation; K562 cells, 10 uM, 30 min; active = over 0.2 and 3.5 SD of the protein, either way, in both replicates (recomputed)
IRAK-1-4 Inhibitor I = compound: C1COCCN1CCN2C3=CC=CC=C3N=C2NC(=O)C4=CC(=CC=C4)[N+](=O)[O-] [IRAK-1-4 Inhibitor I]
Summary of the method: (§1)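 K562 cells (2×10^6 cells/mL) were treated with 10 μM compound for 30 min, and aliquots were heated for 3 min over 48°C-58°C. Pooled aliquots were extracted in PBS with 0.5% NP-40 at 4°C, and the supernatant after 21,000xg for 90 min was measured by TMTpro 16plex LC-MS/MS with channel sums equalised. Reported thermal stability, relative to control samples and from duplicates, is a log2 fold change.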

ibrutinib = compound: C=CC(=O)N1CCC[C@@H](n2nc(-c3ccc(Oc4ccccc4)cc3)c3c(N)ncnc32)C1 [ibrutinib]
Summary of the method: as §1

[1] = compound: CC(=O)c1cnc2ccc(-c3cc(Cl)c(O)c(Cl)c3)nc2c1N[C@H]1CC[C@H](CN(C)C)CC1
Summary of the method: as §1

ralimetinib = compound: CC(C)(C)Cn1c(N)nc2ccc(-c3[nH]c(C(C)(C)C)nc3-c3ccc(F)cc3)nc21 [ralimetinib]
Summary of the method: as §1

[2] = compound: CC(C)(O)CC(=O)NCCn1ccc2ncnc(Nc3ccc(Oc4cccc(C(F)(F)F)c4)c(Cl)c3)c21
Summary of the method: as §1

[3] = compound: CC(C)C1=C2N=C(C=C(N2N=C1)NCC3=CC=CC=C3)NCCCCCCN
Summary of the method: as §1

[4] = compound: CC(C)C[C@@H](C=O)NC(=O)[C@H](CC(C)C)NC(=O)[C@H](CC(C)C)NC(=O)OCc1ccccc1
Summary of the method: as §1

pinometostat = compound: CC(C)N(C[C@H]1O[C@@H](n2cnc3c(N)ncnc32)[C@H](O)[C@@H]1O)[C@H]1C[C@@H](CCc2nc3cc(C(C)(C)C)ccc3[nH]2)C1 [pinometostat]
Summary of the method: as §1

[5] = compound: CC1=C(C(CC(=O)N1)C2=CC=C(C=C2)C(F)(F)F)C(=O)NC3=C(C=C4C(=C3)C=NN4)F
Summary of the method: as §1

[6] = compound: CC1=C(C2=C(C=C1)C(=O)C3=CC=CC=C3N2CCCN)C
Summary of the method: as §1

Measured: log2 fold change

MICU1 isoform 3 (UniProt Q9BPX6)
Chain of UniProt Q9BPX6 (Q9BPX6 whole entry, looked up): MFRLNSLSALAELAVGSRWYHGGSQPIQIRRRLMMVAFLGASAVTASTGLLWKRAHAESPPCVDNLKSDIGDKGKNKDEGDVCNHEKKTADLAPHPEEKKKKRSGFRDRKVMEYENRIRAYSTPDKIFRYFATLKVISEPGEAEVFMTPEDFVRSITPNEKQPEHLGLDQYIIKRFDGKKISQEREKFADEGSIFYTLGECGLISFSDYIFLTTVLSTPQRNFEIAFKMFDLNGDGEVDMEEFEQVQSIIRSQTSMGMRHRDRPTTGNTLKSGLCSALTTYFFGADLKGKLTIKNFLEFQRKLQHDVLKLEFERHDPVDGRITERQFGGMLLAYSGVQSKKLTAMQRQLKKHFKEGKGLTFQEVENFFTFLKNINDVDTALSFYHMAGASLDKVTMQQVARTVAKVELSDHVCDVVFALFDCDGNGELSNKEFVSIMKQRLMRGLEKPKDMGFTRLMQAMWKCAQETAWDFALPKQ
active: [3] -0.285
inactive: IRAK-1-4 Inhibitor I 0 | ibrutinib -0.009 | [1] -0.025 | ralimetinib 0.007 | [2] -0.016 | [4] 0.08 | pinometostat 0.076 | [5] 0.067 | [6] 0.09

KPNA4 (UniProt O00629)
active: [6] -0.347
inactive: IRAK-1-4 Inhibitor I 0.008 | ibrutinib -0.016 | [1] -0.057 | ralimetinib -0.048 | [2] 0.028 | [3] -0.063 | [4] -0.02 | pinometostat -0.001 | [5] 0.041

LBR (UniProt Q14739)
inactive: IRAK-1-4 Inhibitor I -0.044 | ibrutinib -0.092 | [1] 0.038 | ralimetinib -0.001 | [2] -0.211 | [3] -0.168 | [4] -0.083 | pinometostat 0.211 | [5] -0.036 | [6] 0.188

ILRUN (UniProt Q9H6K1)
inactive: IRAK-1-4 Inhibitor I 0.031 | ibrutinib 0.044 | [1] -0.011 | ralimetinib -0.004 | [2] -0.035 | [3] -0.148 | [4] 0.027 | pinometostat -0.06 | [5] 0.031 | [6] -0.055

ILKAP (UniProt Q9H0C8)
inactive: IRAK-1-4 Inhibitor I -0.07 | ibrutinib -0.016 | [1] -0.055 | ralimetinib -0.024 | [2] -0.133 | [3] -0.078 | [4] -0.053 | pinometostat -0.004 | [5] 0.017 | [6] 0.032

KHDRBS1 (UniProt Q07666)
Chain of UniProt Q07666 (Q07666 whole entry, looked up): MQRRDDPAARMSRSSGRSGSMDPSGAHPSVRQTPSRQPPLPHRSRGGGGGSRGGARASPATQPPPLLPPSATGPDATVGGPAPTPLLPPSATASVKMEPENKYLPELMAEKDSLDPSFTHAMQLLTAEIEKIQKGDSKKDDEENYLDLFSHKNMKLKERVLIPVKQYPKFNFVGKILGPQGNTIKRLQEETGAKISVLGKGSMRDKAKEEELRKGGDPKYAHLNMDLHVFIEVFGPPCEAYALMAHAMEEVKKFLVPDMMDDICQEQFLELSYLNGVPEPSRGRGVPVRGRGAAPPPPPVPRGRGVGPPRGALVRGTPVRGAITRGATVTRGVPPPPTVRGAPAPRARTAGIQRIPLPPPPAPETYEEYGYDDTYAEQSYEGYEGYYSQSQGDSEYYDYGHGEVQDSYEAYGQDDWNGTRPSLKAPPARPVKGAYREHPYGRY
active: [6] 0.621
inactive: IRAK-1-4 Inhibitor I -0.069 | ibrutinib 0.038 | [1] -0.002 | ralimetinib 0.016 | [2] 0.073 | [3] -0.039 | [4] 0.017 | pinometostat -0.052 | [5] -0.012

MAP3K4 isoform 2 (UniProt Q9Y6R4)
inactive: IRAK-1-4 Inhibitor I 0.049 | ibrutinib 0 | [1] 0.198 | ralimetinib 0.007 | [2] -0.014 | [3] -0.027 | [4] -0.023 | pinometostat 0.014 | [5] -0.033 | [6] 0.002

IMMT isoform 4 (UniProt Q16891)
Chain of UniProt Q16891 (Q16891 whole entry, looked up): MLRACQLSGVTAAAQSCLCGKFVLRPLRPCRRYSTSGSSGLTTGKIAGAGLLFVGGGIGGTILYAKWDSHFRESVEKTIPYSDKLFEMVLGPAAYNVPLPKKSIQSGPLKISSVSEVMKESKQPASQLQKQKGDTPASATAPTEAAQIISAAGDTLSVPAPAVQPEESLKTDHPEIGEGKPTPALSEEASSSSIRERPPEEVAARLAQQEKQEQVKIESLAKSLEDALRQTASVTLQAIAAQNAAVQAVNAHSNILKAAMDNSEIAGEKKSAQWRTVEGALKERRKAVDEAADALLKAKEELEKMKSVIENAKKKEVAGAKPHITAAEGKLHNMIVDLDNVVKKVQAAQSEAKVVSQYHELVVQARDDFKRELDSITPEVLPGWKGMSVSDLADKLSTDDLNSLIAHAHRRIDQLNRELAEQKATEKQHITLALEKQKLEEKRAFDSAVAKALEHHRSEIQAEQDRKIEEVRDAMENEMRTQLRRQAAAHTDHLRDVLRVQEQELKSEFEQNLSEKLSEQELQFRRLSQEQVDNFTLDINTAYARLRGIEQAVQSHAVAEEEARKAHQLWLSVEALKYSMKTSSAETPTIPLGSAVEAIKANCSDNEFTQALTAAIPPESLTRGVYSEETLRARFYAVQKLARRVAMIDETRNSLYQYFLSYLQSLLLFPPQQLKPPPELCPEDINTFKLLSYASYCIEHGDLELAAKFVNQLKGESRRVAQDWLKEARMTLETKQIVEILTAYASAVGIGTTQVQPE
inactive: IRAK-1-4 Inhibitor I 0.037 | ibrutinib -0.005 | [1] -0.015 | ralimetinib -0.044 | [2] -0.035 | [3] -0.179 | [4] -0.013 | pinometostat -0.013 | [5] 0.017 | [6] 0.01

MIEF1 (UniProt Q9NQG6)
inactive: IRAK-1-4 Inhibitor I 0.056 | ibrutinib -0.003 | [1] -0.016 | ralimetinib -0.07 | [2] -0.183 | [3] -0.247 | [4] -0.034 | pinometostat -0.038 | [5] -0.085 | [6] 0.112

LMBRD2 (UniProt Q68DH5)
active: [3] -0.244
inactive: IRAK-1-4 Inhibitor I 0.14 | ibrutinib -0.034 | [1] 0.034 | ralimetinib -0.016 | [2] -0.021 | [4] -0.093 | pinometostat 0.037 | [5] -0.007 | [6] 0.012

IKZF1 (UniProt Q13422)
inactive: IRAK-1-4 Inhibitor I -0.017 | ibrutinib 0.041 | [1] -0.069 | ralimetinib -0.036 | [2] -0.015 | [3] -0.016 | [4] 0.011 | pinometostat 0.01 | [5] 0.02 | [6] 0.275

MAPKAPK3 (UniProt Q16644)
inactive: IRAK-1-4 Inhibitor I 0.031 | ibrutinib 0.006 | [2] -0.103 | [3] -0.121 | [4] -0.151 | pinometostat -0.039 | [5] -0.008 | [6] 0.045
active: [1] 0.332 | ralimetinib 0.413

ILVBL (UniProt A1L0T0)
inactive: IRAK-1-4 Inhibitor I 0.073 | ibrutinib 0.048 | [1] -0.027 | ralimetinib -0.075 | [2] -0.053 | [3] 0.058 | [4] -0.018 | pinometostat 0.066 | [5] -0.013 | [6] 0.025

MAP2K3 isoform 3 (UniProt P46734)
inactive: IRAK-1-4 Inhibitor I 0.012 | ibrutinib 0.032 | ralimetinib 0.02 | [2] 0.059 | [3] -0.035 | [4] -0.022 | pinometostat -0.012 | [5] 0.064 | [6] -0.032
active: [1] -0.457

IMMT isoform 2 (UniProt Q16891)
inactive: IRAK-1-4 Inhibitor I 0.053 | ibrutinib -0.011 | [1] 0.022 | ralimetinib 0.054 | [2] 0.051 | [3] 0.015 | [4] -0.028 | pinometostat 0.058 | [5] 0.035 | [6] -0.106

METTL18 (UniProt O95568)
inactive: IRAK-1-4 Inhibitor I 0.01 | ibrutinib 0.019 | [1] 0.013 | ralimetinib -0.036 | [2] 0.016 | [3] -0.009 | [4] -0.003 | pinometostat 0.023 | [5] 0.065 | [6] 0.072

LNPEP (UniProt Q9UIQ6)
inactive: IRAK-1-4 Inhibitor I 0.015 | ibrutinib 0.021 | [1] -0.021 | ralimetinib 0.005 | [2] -0.02 | [3] 0.014 | [4] 0 | pinometostat -0.018 | [5] 0.001 | [6] 0.016

LTO1 (UniProt Q8WV07)
Chain of UniProt Q8WV07 (Q8WV07 whole entry, looked up): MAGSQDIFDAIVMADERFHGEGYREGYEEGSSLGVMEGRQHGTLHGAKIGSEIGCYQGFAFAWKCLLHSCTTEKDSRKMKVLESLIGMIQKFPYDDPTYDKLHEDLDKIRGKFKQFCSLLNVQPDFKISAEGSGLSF
inactive: IRAK-1-4 Inhibitor I -0.028 | ibrutinib 0.037 | [1] 0.061 | ralimetinib 0.028 | [2] 0.011 | [3] -0.017 | [4] 0 | pinometostat -0.028 | [5] 0.04 | [6] 0.041

LSS (UniProt P48449)
inactive: IRAK-1-4 Inhibitor I -0.119 | ibrutinib -0.087 | [1] -0.084 | ralimetinib 0.147 | [2] 0.099 | [3] 0.199 | [4] 0.077 | pinometostat -0.116 | [5] -0.022 | [6] -0.195

MIER1 isoform 12 (UniProt Q8N108)
inactive: IRAK-1-4 Inhibitor I 0.055 | ibrutinib -0.012 | [1] -0.035 | ralimetinib 0.033 | [2] -0.021 | [3] -0.062 | [4] 0.03 | pinometostat -0.013 | [5] 0.027 | [6] -0.122

L2HGDH (UniProt Q9H9P8)
inactive: IRAK-1-4 Inhibitor I 0.095 | ibrutinib 0.028 | [1] -0.065 | ralimetinib 0.003 | [2] -0.092 | [3] -0.069 | [4] -0.026 | pinometostat 0 | [5] -0.018 | [6] 0.029

KCT2 (UniProt Q8NC54)
inactive: IRAK-1-4 Inhibitor I 0.039 | ibrutinib 0.029 | [1] -0.04 | ralimetinib -0.014 | [2] 0.004 | [3] -0.118 | [4] -0.011 | pinometostat 0.009 | [5] 0.035 | [6] -0.035

LDLR (UniProt P01130)
inactive: IRAK-1-4 Inhibitor I 0.03 | ibrutinib -0.015 | [1] -0.106 | ralimetinib -0.025 | [2] 0.072 | [3] -0.009 | [4] 0.171 | pinometostat -0.011 | [5] 0.019 | [6] -0.058

ITPRIP (UniProt Q8IWB1)
inactive: IRAK-1-4 Inhibitor I -0.063 | ibrutinib 0.059 | [1] -0.013 | ralimetinib 0.005 | [2] 0.007 | [3] -0.074 | [4] 0.082 | pinometostat -0.005 | [5] -0.001 | [6] 0.022

IGF2R (UniProt P11717)
Chain of UniProt P11717 (P11717 whole entry, looked up): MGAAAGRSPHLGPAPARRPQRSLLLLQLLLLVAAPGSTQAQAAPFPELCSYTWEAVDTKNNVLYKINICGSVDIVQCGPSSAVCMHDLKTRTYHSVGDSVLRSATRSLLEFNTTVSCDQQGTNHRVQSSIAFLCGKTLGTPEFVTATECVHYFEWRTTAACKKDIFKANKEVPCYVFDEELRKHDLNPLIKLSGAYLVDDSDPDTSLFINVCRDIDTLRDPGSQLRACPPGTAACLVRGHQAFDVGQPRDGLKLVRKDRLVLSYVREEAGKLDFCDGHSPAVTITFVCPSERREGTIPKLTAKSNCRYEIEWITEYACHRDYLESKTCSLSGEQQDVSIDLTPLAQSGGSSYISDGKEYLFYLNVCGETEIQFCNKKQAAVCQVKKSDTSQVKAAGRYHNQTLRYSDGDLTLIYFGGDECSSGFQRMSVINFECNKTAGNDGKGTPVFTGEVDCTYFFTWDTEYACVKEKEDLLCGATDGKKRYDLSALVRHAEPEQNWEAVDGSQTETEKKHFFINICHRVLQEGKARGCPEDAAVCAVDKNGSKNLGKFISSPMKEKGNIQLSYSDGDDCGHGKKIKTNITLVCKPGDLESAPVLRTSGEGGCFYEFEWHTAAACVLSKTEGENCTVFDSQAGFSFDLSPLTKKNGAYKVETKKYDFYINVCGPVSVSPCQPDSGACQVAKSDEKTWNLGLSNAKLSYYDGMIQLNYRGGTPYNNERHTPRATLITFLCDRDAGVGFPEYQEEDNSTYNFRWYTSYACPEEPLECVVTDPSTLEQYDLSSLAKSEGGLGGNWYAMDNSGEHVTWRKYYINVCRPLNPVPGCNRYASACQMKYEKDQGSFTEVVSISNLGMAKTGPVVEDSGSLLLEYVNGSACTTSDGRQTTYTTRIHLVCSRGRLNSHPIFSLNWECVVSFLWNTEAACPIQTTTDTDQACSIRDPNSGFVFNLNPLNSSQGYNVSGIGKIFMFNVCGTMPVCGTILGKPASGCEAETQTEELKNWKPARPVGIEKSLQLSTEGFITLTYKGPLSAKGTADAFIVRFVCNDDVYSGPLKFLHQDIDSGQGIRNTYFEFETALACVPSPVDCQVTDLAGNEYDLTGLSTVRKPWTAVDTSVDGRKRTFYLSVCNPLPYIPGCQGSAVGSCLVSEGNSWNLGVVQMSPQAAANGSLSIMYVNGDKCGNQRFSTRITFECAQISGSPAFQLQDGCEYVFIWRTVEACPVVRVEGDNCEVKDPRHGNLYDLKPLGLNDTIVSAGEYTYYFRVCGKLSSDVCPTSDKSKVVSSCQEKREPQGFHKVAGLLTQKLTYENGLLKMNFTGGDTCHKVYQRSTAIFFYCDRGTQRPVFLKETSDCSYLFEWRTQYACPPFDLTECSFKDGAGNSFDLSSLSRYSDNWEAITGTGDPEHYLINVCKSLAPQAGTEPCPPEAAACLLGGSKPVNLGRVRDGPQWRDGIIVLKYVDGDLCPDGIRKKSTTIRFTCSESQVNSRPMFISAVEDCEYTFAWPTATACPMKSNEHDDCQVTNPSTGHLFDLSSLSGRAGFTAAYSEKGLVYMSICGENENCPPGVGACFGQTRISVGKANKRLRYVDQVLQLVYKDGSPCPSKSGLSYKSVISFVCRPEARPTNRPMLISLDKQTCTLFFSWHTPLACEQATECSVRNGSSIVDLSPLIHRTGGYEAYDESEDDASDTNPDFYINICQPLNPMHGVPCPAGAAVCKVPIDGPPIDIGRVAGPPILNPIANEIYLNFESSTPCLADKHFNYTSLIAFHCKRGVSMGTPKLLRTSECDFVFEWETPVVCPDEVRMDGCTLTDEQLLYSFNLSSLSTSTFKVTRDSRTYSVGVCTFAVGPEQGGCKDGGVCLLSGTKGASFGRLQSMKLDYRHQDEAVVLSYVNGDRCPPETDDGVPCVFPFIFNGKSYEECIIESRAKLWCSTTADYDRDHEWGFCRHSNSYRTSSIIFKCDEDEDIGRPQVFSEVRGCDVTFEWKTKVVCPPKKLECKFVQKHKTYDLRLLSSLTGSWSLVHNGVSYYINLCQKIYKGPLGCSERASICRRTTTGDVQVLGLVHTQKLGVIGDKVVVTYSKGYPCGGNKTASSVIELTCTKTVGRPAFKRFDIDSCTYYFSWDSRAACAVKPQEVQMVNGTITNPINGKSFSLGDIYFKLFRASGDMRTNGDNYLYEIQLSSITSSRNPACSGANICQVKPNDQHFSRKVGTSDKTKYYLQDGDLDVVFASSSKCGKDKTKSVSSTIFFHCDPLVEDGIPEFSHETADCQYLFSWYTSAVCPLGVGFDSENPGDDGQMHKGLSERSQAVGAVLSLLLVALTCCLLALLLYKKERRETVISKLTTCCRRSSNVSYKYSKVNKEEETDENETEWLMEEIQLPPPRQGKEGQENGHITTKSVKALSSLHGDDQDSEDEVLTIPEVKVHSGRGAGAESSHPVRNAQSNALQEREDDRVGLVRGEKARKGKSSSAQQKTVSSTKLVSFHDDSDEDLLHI
inactive: IRAK-1-4 Inhibitor I -0.002 | ibrutinib 0.013 | [1] 0.016 | ralimetinib -0.038 | [2] -0.007 | [4] -0.009 | pinometostat 0.005 | [5] 0.029 | [6] -0.071
active: [3] -0.218

IPO13 (UniProt O94829)
inactive: IRAK-1-4 Inhibitor I -0.005 | ibrutinib -0.1 | [1] 0.066 | ralimetinib 0.103 | [2] -0.226 | [4] 0.002 | pinometostat 0.015 | [5] -0.026 | [6] -0.04
active: [3] -0.281

LMF2 (UniProt Q9BU23)
inactive: IRAK-1-4 Inhibitor I 0.006 | ibrutinib -0.035 | [1] 0.001 | ralimetinib -0.008 | [2] -0.029 | [3] -0.152 | [4] 0.08 | pinometostat 0.008 | [5] -0.018 | [6] 0.001

MAP3K7 (UniProt O43318)
Chain of UniProt O43318 (O43318 whole entry, looked up): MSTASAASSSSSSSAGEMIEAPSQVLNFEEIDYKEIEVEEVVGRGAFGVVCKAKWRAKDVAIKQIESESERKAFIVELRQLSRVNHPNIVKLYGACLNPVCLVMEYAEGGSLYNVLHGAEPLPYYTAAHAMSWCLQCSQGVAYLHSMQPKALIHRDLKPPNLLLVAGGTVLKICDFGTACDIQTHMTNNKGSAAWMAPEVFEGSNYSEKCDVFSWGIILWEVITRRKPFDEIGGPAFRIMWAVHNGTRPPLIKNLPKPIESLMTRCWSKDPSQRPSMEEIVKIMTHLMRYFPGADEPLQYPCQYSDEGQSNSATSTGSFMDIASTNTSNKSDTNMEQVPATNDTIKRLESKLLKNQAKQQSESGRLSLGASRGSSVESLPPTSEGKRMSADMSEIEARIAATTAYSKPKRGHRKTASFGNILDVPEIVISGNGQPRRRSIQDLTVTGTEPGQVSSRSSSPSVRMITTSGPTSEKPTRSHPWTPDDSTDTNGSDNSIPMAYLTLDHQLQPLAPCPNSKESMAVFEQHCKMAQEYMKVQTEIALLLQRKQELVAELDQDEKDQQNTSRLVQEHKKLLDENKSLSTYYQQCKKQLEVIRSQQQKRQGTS
inactive: IRAK-1-4 Inhibitor I -0.123 | ibrutinib -0.061 | [1] -0.075 | ralimetinib 0.035 | [2] -0.207 | [3] -0.159 | [4] 0.05 | pinometostat 0.102 | [5] 0.024 | [6] 0.006

MED12 isoform 2 (UniProt Q93074)
inactive: IRAK-1-4 Inhibitor I -0.057 | ibrutinib -0.098 | ralimetinib -0.05 | [2] -0.024 | [3] -0.291 | [4] -0.005 | pinometostat 0.251 | [5] -0.053 | [6] -0.04
active: [1] -0.747

MAP4 (UniProt E7EVA0)
inactive: IRAK-1-4 Inhibitor I -0.058 | ibrutinib -0.036 | [1] -0.022 | ralimetinib 0.088 | [2] 0.013 | [3] -0.025 | [4] 0.049 | pinometostat 0.104 | [5] -0.046 | [6] 0.027
